# Experimental data reported in publication PMC7862700, “An all-to-all approach to the identification of sequence-specific readers for epigenetic DNA modifications on cytosine”.
# Columns and labels:
# Assay in all cases: DAPPL (digital affinity profiling via proximity ligation, sequencing); 10 mM Tris-HCl pH 7.5, 50 mM NaCl, 1 mM DTT, 4% glycerol, room temperature, 30 min; GST-TFs on glutathione beads, 16-mer random dsDNA library, 0.1% formaldehyde crosslink after washing; high values mean tight binding
# Conditions in all cases: protein: recombinant; tags: N-terminal GST; dsDNA, one strand shown
# ELK1 = molecular target: T1, ELK1 (Homo sapiens, UniProt P19419 1-428)
# T1 sequence: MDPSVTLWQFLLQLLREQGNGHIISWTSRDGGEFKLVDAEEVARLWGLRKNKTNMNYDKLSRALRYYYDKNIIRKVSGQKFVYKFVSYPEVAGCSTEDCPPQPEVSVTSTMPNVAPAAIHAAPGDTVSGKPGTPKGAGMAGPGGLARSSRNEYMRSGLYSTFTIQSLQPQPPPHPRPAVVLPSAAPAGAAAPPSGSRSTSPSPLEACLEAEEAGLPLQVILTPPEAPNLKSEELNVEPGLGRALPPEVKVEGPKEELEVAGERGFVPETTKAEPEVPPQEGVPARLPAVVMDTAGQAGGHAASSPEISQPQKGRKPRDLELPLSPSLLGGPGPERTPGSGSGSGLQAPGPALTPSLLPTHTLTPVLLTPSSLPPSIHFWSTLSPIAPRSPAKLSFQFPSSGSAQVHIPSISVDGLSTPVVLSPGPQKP
# Summary of the method: (§1)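 Beads coated with glutathione captured GST-fused human transcription factors that had been expressed in yeast, and the factors were then given DNA barcodes and pooled with a tag-only sample. The pools were incubated with 200 nmole of a random double-stranded 16-mer DNA library in Tris/NaCl/DTT/glycerol buffer for 30 min at room temperature, washed, crosslinked with 0.1% formaldehyde and proximity-ligated with BsaI/T4 ligase at 37 °C for 1 h. PCR amplification and Illumina NextSeq500 sequencing came last. Binding signal is each hexamer's read frequency for a factor divided by its frequency for the tag-only sample.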
# GABPA = molecular target: T2, GABPA (Homo sapiens, UniProt Q06546 1-454)
# T2 sequence: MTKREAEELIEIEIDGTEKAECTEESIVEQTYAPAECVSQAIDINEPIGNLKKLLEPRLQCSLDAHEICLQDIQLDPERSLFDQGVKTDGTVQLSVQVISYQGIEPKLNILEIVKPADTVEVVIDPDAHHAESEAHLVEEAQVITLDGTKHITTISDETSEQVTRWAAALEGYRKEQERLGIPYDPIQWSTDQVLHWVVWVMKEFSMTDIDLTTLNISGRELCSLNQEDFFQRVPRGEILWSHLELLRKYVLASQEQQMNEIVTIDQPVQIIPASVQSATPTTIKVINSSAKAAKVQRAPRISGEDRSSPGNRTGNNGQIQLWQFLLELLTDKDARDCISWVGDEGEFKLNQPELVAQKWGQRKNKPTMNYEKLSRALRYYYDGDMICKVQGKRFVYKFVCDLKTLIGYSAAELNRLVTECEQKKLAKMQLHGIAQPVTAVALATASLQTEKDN
# Summary of the method: as §1
# ERG = molecular target: T3, ERG (Homo sapiens, UniProt P11308 1-479)
# T3 sequence: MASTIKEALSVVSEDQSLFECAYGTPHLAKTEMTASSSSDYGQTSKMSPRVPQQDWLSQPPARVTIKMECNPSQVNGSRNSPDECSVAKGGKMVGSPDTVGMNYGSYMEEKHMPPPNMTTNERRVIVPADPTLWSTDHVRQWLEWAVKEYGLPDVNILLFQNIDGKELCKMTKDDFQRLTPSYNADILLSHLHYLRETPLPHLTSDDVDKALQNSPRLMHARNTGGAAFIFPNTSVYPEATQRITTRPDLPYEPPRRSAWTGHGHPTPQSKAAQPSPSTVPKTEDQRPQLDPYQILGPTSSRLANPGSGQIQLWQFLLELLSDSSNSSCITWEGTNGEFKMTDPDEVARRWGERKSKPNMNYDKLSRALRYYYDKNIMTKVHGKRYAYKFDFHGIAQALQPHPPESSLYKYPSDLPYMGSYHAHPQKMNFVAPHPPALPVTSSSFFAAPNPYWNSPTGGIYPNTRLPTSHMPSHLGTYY
# Summary of the method: as §1
# SPIB = SPIB (Homo sapiens, UniProt Q01892 1-262)
# Summary of the method: as §1
# SPIC = molecular target: T4, SPIC (Homo sapiens, UniProt Q8N5J4 1-248)
# T4 sequence: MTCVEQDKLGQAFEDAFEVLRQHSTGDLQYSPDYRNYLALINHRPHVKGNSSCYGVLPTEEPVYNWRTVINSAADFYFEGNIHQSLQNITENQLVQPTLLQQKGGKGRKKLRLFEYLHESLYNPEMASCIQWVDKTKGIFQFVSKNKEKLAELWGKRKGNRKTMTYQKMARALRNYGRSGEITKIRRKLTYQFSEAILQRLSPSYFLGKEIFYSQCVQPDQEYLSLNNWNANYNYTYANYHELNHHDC
# Summary of the method: as §1
# ELF4 = ELF4 (Homo sapiens, UniProt Q99607 1-663)
# Summary of the method: as §1
# ETV1 = ETV1 (Homo sapiens, UniProt P50549 1-477)
# Summary of the method: as §1
# ETV3L = molecular target: T5, ETV3L (Homo sapiens, UniProt Q6ZN32 1-361)
# T5 sequence: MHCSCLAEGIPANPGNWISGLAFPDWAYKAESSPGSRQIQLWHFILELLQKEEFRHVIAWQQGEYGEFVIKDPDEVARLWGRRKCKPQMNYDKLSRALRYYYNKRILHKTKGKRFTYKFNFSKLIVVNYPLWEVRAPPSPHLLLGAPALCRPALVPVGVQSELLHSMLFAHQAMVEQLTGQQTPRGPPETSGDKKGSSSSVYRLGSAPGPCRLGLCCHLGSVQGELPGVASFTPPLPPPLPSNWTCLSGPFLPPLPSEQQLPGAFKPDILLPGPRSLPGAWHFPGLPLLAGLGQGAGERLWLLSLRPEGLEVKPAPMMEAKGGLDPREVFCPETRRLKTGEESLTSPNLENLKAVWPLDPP
# Summary of the method: as §1
# ETS2 = molecular target: T6, ETS2 (Homo sapiens, UniProt P15036 1-469)
# T6 sequence: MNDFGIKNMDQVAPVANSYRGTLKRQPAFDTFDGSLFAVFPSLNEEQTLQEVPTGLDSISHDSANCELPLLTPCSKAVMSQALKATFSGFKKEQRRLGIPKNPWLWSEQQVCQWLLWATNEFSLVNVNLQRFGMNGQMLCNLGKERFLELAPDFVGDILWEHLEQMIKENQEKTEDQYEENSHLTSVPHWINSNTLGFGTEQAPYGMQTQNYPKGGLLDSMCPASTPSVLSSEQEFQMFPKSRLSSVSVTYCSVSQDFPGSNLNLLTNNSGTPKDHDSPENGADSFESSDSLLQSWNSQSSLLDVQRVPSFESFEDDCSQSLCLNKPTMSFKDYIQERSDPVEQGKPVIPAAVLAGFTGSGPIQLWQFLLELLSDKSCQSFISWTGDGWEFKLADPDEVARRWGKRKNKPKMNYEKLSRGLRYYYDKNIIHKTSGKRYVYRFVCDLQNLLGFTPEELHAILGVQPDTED
# Summary of the method: as §1
# SPDEF = molecular target: T7, SPDEF (Homo sapiens, UniProt O95238 1-335)
# T7 sequence: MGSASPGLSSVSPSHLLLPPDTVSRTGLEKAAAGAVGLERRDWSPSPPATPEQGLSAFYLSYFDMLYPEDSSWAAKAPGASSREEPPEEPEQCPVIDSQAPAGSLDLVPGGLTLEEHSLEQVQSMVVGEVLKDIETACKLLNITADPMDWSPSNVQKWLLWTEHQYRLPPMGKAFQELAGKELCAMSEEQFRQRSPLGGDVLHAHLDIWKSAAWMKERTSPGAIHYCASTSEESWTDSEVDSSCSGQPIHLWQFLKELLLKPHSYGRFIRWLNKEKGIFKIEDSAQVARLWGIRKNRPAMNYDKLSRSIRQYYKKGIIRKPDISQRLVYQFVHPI
# Summary of the method: as §1
# ETV7 = molecular target: T8, ETV7 (Homo sapiens, UniProt Q9Y603 1-341)
# T8 sequence: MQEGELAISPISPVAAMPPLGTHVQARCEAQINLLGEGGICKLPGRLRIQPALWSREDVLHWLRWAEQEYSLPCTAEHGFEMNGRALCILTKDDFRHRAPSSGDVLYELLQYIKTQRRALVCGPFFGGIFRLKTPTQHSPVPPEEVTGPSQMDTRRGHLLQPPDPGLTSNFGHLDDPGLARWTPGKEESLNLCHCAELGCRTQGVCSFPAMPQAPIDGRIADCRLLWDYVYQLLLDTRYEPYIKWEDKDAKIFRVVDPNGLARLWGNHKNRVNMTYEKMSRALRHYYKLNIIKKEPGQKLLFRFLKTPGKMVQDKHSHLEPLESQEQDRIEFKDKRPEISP
# Summary of the method: as §1
# ETV3 = molecular target: T9, ETV3 (Homo sapiens, UniProt P41162-2 1-143)
# T9 sequence: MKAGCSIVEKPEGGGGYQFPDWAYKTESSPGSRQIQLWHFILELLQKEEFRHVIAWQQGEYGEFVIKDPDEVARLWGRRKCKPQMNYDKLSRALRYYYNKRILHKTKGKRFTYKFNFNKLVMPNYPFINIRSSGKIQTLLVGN
# Summary of the method: as §1
# ELF1 = ELF1 (Homo sapiens, UniProt P32519 1-619)
# Summary of the method: as §1
# EHF = molecular target: T10, EHF (Homo sapiens, UniProt Q9NZC4 1-300)
# T10 sequence: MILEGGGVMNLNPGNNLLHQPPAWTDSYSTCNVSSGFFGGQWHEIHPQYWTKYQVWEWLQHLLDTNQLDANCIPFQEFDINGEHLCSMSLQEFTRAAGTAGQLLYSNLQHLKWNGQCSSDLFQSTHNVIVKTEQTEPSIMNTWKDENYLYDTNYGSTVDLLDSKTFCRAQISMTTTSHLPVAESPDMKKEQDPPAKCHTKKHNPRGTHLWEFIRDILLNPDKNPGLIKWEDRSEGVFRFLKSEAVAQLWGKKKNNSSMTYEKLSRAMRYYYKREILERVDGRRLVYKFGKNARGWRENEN
# Summary of the method: as §1
# ERF = molecular target: T11, ERF (Homo sapiens, UniProt P50548 1-548)
# T11 sequence: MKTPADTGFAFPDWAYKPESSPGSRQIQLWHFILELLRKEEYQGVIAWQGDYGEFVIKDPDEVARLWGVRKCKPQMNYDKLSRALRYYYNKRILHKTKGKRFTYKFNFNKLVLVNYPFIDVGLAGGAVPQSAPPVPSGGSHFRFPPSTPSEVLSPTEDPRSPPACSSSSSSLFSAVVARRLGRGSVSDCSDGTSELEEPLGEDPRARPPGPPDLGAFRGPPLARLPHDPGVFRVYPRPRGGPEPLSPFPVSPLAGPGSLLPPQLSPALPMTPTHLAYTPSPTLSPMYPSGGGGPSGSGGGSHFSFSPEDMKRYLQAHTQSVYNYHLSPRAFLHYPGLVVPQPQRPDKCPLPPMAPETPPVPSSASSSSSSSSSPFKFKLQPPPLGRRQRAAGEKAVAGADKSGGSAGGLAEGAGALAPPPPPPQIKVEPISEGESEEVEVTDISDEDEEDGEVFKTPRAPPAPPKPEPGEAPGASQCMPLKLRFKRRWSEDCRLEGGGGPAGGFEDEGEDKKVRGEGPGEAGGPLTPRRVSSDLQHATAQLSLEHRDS
# Summary of the method: as §1
# Chain of ETV1 (P50549 whole entry): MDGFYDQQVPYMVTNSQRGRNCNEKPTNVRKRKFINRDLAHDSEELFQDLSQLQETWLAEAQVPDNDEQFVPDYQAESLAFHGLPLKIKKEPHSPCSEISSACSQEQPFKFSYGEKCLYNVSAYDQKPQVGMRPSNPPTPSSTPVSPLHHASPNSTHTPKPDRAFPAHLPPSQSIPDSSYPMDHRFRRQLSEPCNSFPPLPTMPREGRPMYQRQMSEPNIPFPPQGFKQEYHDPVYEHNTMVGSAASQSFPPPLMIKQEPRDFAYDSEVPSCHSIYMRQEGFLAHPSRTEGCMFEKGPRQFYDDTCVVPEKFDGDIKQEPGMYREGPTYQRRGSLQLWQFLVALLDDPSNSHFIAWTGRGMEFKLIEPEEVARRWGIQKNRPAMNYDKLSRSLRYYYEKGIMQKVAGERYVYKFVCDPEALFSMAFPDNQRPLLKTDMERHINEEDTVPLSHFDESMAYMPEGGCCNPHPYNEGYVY
# Chain of ELF1 (P32519 whole entry): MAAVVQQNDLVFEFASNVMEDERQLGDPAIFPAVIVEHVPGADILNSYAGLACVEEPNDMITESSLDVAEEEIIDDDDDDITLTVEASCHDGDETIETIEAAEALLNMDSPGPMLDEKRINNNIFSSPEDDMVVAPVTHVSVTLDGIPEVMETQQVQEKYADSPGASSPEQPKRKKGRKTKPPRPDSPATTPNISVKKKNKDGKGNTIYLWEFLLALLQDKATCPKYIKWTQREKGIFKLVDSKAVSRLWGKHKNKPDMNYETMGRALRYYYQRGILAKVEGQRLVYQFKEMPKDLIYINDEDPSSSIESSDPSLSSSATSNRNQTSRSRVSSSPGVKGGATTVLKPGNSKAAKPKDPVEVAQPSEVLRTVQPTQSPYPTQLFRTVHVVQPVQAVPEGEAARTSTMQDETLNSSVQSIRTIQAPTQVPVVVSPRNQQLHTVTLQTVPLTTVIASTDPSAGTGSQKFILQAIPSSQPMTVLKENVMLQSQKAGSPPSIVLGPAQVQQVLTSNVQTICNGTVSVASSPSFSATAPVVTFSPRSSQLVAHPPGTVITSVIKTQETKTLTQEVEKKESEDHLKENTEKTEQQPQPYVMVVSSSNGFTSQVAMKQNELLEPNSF
# Chain of SPIB (Q01892 whole entry): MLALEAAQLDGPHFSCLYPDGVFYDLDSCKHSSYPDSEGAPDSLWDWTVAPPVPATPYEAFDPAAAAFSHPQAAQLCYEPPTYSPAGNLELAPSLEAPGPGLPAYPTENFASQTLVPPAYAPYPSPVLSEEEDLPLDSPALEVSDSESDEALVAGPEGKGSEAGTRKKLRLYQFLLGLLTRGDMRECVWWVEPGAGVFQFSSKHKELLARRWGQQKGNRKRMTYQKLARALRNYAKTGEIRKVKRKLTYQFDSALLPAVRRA
# Chain of ELF4 (Q99607 whole entry): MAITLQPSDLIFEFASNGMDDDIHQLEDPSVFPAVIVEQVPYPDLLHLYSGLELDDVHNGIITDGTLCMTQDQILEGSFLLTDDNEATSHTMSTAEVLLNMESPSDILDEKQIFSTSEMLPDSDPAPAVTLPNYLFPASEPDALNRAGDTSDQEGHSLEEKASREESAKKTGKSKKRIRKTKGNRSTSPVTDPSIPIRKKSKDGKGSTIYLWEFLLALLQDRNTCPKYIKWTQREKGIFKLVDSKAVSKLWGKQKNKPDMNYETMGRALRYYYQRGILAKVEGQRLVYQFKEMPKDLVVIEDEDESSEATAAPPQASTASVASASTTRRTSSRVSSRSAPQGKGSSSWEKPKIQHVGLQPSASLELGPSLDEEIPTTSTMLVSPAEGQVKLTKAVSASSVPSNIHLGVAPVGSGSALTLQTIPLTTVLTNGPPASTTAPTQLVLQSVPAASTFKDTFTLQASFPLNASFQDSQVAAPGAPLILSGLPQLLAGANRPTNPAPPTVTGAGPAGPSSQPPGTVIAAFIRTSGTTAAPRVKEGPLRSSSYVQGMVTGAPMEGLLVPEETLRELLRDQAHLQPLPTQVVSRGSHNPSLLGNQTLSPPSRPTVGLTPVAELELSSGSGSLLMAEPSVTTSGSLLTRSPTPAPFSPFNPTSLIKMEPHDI
Sequence,binding signal (ELK1),binding signal (GABPA),binding signal (ERG),binding signal (SPIB),binding signal (SPIC),binding signal (ELF4),binding signal (ETV1),binding signal (ETV3L),binding signal (ETS2),binding signal (SPDEF),binding signal (ETV7),binding signal (ETV3),binding signal (ELF1),binding signal (EHF),binding signal (ERF)
GGATCT,"1.07 fold enrichment (6-mer frequency, TF over GST control)","1.02 fold enrichment (6-mer frequency, TF over GST control)","1.01 fold enrichment (6-mer frequency, TF over GST control)","1.02 fold enrichment (6-mer frequency, TF over GST control)","1.01 fold enrichment (6-mer frequency, TF over GST control)","1.02 fold enrichment (6-mer frequency, TF over GST control)","1.03 fold enrichment (6-mer frequency, TF over GST control)","1.06 fold enrichment (6-mer frequency, TF over GST control)","1 fold enrichment (6-mer frequency, TF over GST control)","1.54 fold enrichment (6-mer frequency, TF over GST control)","1.07 fold enrichment (6-mer frequency, TF over GST control)","1.08 fold enrichment (6-mer frequency, TF over GST control)",,,
TAGACT,,"1.02 fold enrichment (6-mer frequency, TF over GST control)","1.05 fold enrichment (6-mer frequency, TF over GST control)",,"1.03 fold enrichment (6-mer frequency, TF over GST control)",,"1.02 fold enrichment (6-mer frequency, TF over GST control)","1 fold enrichment (6-mer frequency, TF over GST control)","1.02 fold enrichment (6-mer frequency, TF over GST control)",,"1.05 fold enrichment (6-mer frequency, TF over GST control)",,"1.09 fold enrichment (6-mer frequency, TF over GST control)","1.04 fold enrichment (6-mer frequency, TF over GST control)","1.07 fold enrichment (6-mer frequency, TF over GST control)"
